Screening data as filed in PubChem.
Vaccinia Venus = qHTS for Stage-Specific Inhibitors of Vaccinia Orthopoxvirus: Venus Reporter Primary qHTS; Potency, µM (series often up to 36.5 µM), inactives show top-dose activity change, negative = inhibition, most hits filed as inhibitors; hit rate 0.46% among 330,000; Vaccinia virus Venus reporter expression, fluorescence; calls by dose curve; tested in A549 cells; also: potency is read from the fitted curve at half-maximal effect; nearly all actives have a fitted effect of over 30% in size
VACV mCherry inh = qHTS for Stage-Specific Inhibitors of Vaccinia Orthopoxvirus: mCherry Reporter Primary qHTS | Potency, µM (series often up to 36.5 µM), for inactives: at the top dose activity change, negative = inhibition, actives largely listed as inhibitors | Vaccinia virus mCherry reporter infection, fluorescence | hit rate 0.63% among 310,000; calls by dose curve; tested in A549 cells; also: potency is read from the fitted curve at half-maximal effect; nearly all actives have a fitted effect of over 35% in size
MARV entry inh = qHTS for inhibitors of binding or entry into cells for Marburg Virus | Marburg virus pseudotyped entry inhibition, cell reporter | Potency, µM (series often up to 37.8 µM), for the others: at the top dose activity change, negative = inhibition, actives largely listed as inhibitors | hit rate 1.8% among 300,000 | AID 540276, 2011; calls by dose curve; tested in HEK293 cells; also: potency is read from the fitted curve at half-maximal effect
HCMV inh = qHTS Assay for inhibitors of the human cytomegalovirus (HCMV). HFF cells, HCMV-luciferase reporter, 72 h; hits give low values. activity change, negative = inhibition, % at 57.5 µM. hit rate 4.5% among 410,000; in the data active = activity change below about -60%; inconclusive = no clear call, values can overlap the other calls; inactive = above about -39%
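Two compound doses tested in HFFs infected with HCMV-luciferase, MOI 1 PFU/cell, 72 h at 37C. Lysate luminescence read with OneGlo; data normalized against buffer-only and 10uM Salinomycin inhibitor controls.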
FMDV antiviral = High Throughput Screening for Foot and Mouth Disease Virus Antivirals; hit rate 1.2% among 410,000; FMDV antiviral cell-based qHTS; AID 1159524, 2015; Potency, µM (titrated, usually from 57.9 µM), for inactives: top-dose activity change, negative = inhibition, actives largely listed as inhibitors; calls by dose curve; tested in HEK293T cells; also: read-out not given here; potency is read from the fitted curve at half-maximal effect; nearly all actives have a fitted effect of over 45% in size
Lassa entry inh = qHTS for Inhibitors of binding or entry into cells for Lassa Virus; Lassa virus pseudotype entry inhibition, cell reporter; Potency, µM (top dose mostly 37.9 µM), without a hit: at the top dose activity change, negative = inhibition, hits mostly inhibitors; hit rate 1.2% among 300,000; calls by dose curve; tested in HEK293 cells; also: potency is read from the fitted curve at half-maximal effect; nearly all actives have a fitted effect of over 50% in size
* hit, by the source's call; i = inactive; ? = inconclusive; · = no result given; [ ] = another dose, or the depositor's remark. A selection: hits, their analogues and other compounds. The true share with any hit is near 6.5%. % is scaled to controls: 0 for no effect and ±100 for the full control effect.

SMILES	Vaccinia Venus	VACV mCherry inh	MARV entry inh	HCMV inh	FMDV antiviral	Lassa entry inh
CCCC(C)NC(=O)C1CCN(S(=O)(=O)c2ccccc2)CC1 (centres undefined)	-6.9%	-19.9%	7.2%	29.3	-13.3%	-4.8%
CCCCCCCCN1[C@@H](CC(=O)O)c2ccc(C(F)(F)F)cc2S1(=O)=O	-5.6%	i	·	-32.5	-1.6%	·
CCOC(=O)C1=C(CN2CCCCC2)NC(=O)NC1c1cc(C)ccc1C (centres undefined)	-8.5%	-11.6%	9.2µM*	1.3	?	-24.7%[46.1 µM]
Cc1oc(-c2ccccc2NC(=O)C2CCC2)nc1CNC(=O)c1ccc2ccccc2c1	5.5%	-4.1%	·	·	34.1%	·
COc1cc(NC(=O)c2ccc(S(=O)(=O)N(C)c3ccccc3)cc2)cc(OC)c1	-16.9%	-3.7%	·	-78.9*	-10.8%	·
O=C(C1CCCCC1)N(CCN1CCN(c2ccccc2CO)CC1)c1ccccn1	-16.9%	-15.3%	·	·	-17.3%	·
O=C(NCCc1ccc(Cl)cc1)c1ccc(CSCc2cccc(Cl)c2)o1	-11.5%	-18.3%	·	1.2	-24.3%	-13.4%[46.1 µM]
CC(=NNC(N)=O)C1=C(O)C(C(C)C)NC1=O (centres undefined)	-9.0%	-10.4%	13.2%	-25.5	-1.2%	14.1%
CCCCn1nnnc1C1(C)CCC(=O)N1Cc1ccco1 (centres undefined)	-3.3%	-5.8%	·	0.9	-14.3%	·
COc1cccc(C(=O)NCC(c2cccnc2)N2CCN(c3ccccc3OC)CC2)c1 (centres undefined)	-23.7%	-19.7%	·	·	35.5µM*	·
O=C(COc1ccccc1C(=O)Nc1ccccc1)Nc1ccc(-c2ccccc2)cc1	-25.3%	-23.9%	·	·	·	·
CCC(Sc1nc2ncccc2[nH]1)C(=O)NCCc1ccccc1 (centres undefined)	0.8%	-11.9%	·	-61.3*	-9.9%	·
Cc1nn2c(=O)cc(COC(=O)c3cccc(NC(=O)COc4ccccc4C)c3)nc2s1	-6.6%	-4.4%	·	?	2.82µM*	26.3%[46.1 µM]
CCOC(=O)N1CCc2c(sc3c2c(=O)n(Cc2ccccc2)c(=O)n3Cc2ccccc2F)C1	-20.1%	i	-3.5%	12.0	-25.6%	11.1%
N=c1n(CCO)c2ccccc2n1Cc1ccc(Cl)cc1	-15.9%	·	?	-18.0	-21.9%	0.8%
CC(=O)N1CCc2c(sc(NC(=O)CSc3ccc(F)cc3)c2-c2nc3ccccc3s2)C1	-1.2%[7.34 µM]	-4.5%[7.34 µM]	·	-96.2*	0.0%	-9.4%[46.1 µM]
Cc1ccc(/C=N/NC(=O)CSc2nc3ccccc3c(=O)n2-c2ccccc2C)s1	-13.6%	-23.0%	?	-68.9*	-7.9%	?
CC1(C(=O)NS(C)(=O)=O)CCN1C(=O)Cc1ccc(Cl)cc1Cl (centres undefined)	-2.9%	0.3%	·	-9.1	2.6%	·
O=C1c2ccccc2NC(c2cn[nH]c2-c2ccccc2)N1O (centres undefined)	-20.1%	-24.4%	-28.9%	-18.7	-26.6%	1.5%
COC1CC2C=C(C)C=CC=CC(=O)NC(c3ccccc3)CC=CCCC(O)CC(=O)C2=C1O (centres undefined)	2.82µM*	7.08µM*	·	-100.3*	2.51µM*	·
CN(C)CCn1c2ccccc2c2nc3ccc([N+](=O)[O-])cc3cc21	?	i	?	-108.3*	5.5%	?
COc1ccc(Nc2cc3c(cn2)ncn3Cc2ccccc2)cn1	·	·	·	8.0	·	·
O=C(NCc1cccnc1)c1ccc(COc2ccccc2Cl)cc1	·	·	·	-73.4*	-25.8%	·
COc1ccc(C(=O)CSc2nn3c(=O)c(C(C)(C)C)nnc3s2)cc1	-3.0%	·	-8.2%	44.0	14.1µM*	-22.4%
CC(C)c1ccc(NS(=O)(=O)c2ccc3[nH]cc(C(=O)N4CCCC4)c(=O)c3c2)cc1	5.2%	1.7%	-1.9%[46.1 µM]	4.1	30.9%	?
COc1ccc(CN(C(=O)Cc2c[nH]c3ccccc23)C(C(=O)NC2CCCCC2)c2ccc(C)o2)cc1 (centres undefined)	·	·	7.3µM*	?	37.9%	7.3µM*
CC(C)C(=NO)c1ccccc1	-6.1%	-17.6%	9.3%	-18.1	-11.2%	-2.8%
Cc1cc(C)c(NC(=O)CN2C(=O)CCn3nc(-c4cccn4C)cc32)c(C)c1	-3.8%	-13.2%	·	3.2	8.6%	?
